Test results from the supplement of paper PMC8728848.
Many of the other results were omitted from the sample, so the strongest signals are more common in it than they were.

Tests used:
Assay in all cases: glycan array binding signal (z-score within array); higher = stronger binding
Conditions in all cases: glycan notation: IUPAC condensed, linker removed; mutation: R276L
[1] = target: Fuc(a1-2)Gal(b1-3)[Fuc(a1-4)]GlcNAc(b1-3)[Fuc(a1-3)[Gal(b1-4)]GlcNAc(b1-6)]Gal(b1-4)Glc
Method in brief: (§1)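 Negative Z-scores can be read as non-binding. The Z-score is calculated within each array and then averaged across arrays of one protein sequence at different concentrations or buffers and across linkers. Arrays, 3228 in all, were curated from the Consortium for Functional Glycomics database and kept only where the protein sequence was available.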

[2] = target: Fuc(a1-2)Gal(b1-3)[Fuc(a1-4)]GlcNAc(b1-3)[Gal(b1-4)GlcNAc(b1-6)]Gal(b1-4)Glc
Method in brief: as §1

[3] = target: Fuc(a1-2)Gal(b1-4)GlcNAc(b1-2)Man(a1-3)[Fuc(a1-2)Gal(b1-4)GlcNAc(b1-2)Man(a1-6)]Man(b1-4)GlcNAc(b1-4)GlcNAc
Method in brief: as §1

[4] = target: Fuc(a1-2)Gal(b1-4)GlcNAc(b1-3)GalNAc
Method in brief: as §1

[5] = target: Fuc(a1-2)Gal(b1-4)GlcNAc(b1-3)[Fuc(a1-2)Gal(b1-4)GlcNAc(b1-6)]GalNAc
Method in brief: as §1

[6] = target: Fuc(a1-2)Gal(b1-4)GlcNAc6S
Method in brief: as §1

[7] = target: Fuc(a1-2)[GalNAc(a1-3)]Gal(b1-3)GalNAc(b1-3)Gal(a1-4)Gal(b1-4)Glc
Method in brief: as §1

[8] = target: Fuc(a1-2)[GalNAc(a1-3)]Gal(b1-3)GlcNAc
Method in brief: as §1

[9] = target: Fuc(a1-2)[GalNAc(b1-3)]Gal
Method in brief: as §1

[10] = target: Gal(a1-3)Gal(b1-3)[Fuc(a1-4)]GlcNAc(b1-2)Man(a1-3)[Gal(a1-3)Gal(b1-3)[Fuc(a1-4)]GlcNAc(b1-2)Man(a1-6)]Man(b1-4)GlcNAc(b1-4)GlcNAc
Method in brief: as §1

Gal(a1-4)GlcNAc = target: Gal(a1-4)GlcNAc
Method in brief: as §1

Gal(b1-2)Gal = target: Gal(b1-2)Gal
Method in brief: as §1

Gal(b1-3)Gal = target: Gal(b1-3)Gal
Method in brief: as §1

Gal(b1-3)GalNAc = target: Gal(b1-3)GalNAc
Method in brief: as §1

Gal(b1-3)GalNAc(b1-3)Gal = target: Gal(b1-3)GalNAc(b1-3)Gal
Method in brief: as §1

[11] = target: Gal(b1-3)GalNAc(b1-4)Gal(b1-4)Glc
Method in brief: as §1

Gal(b1-3)GlcNAc = target: Gal(b1-3)GlcNAc
Method in brief: as §1

[12] = target: Gal(b1-3)GlcNAc(b1-2)Man(a1-3)[Gal(b1-3)GlcNAc(b1-2)Man(a1-6)]Man(b1-4)GlcNAc(b1-4)GlcNAc
Method in brief: as §1

[13] = target: Gal(b1-3)GlcNAc(b1-3)Gal(b1-4)Glc
Method in brief: as §1

[14] = target: Gal(b1-3)GlcNAc(b1-3)Gal(b1-4)GlcNAc(b1-2)[Gal(b1-3)GlcNAc(b1-3)Gal(b1-4)GlcNAc(b1-6)]Man(a1-6)[Gal(b1-3)GlcNAc(b1-3)Gal(b1-4)GlcNAc(b1-2)Man(a1-3)]Man(b1-4)GlcNAc(b1-4)[Fuc(a1-6)]GlcNAc
Method in brief: as §1

[15] = target: Gal(b1-3)[Neu5Ac(a2-6)]GalNAc
Method in brief: as §1

[16] = target: Gal(b1-4)GlcNAc(b1-2)Man(a1-3)Man(b1-4)GlcNAc(b1-4)GlcNAc
Method in brief: as §1

[17] = target: Gal(b1-4)GlcNAc(b1-2)Man(a1-3)[GlcNAc(b1-2)Man(a1-6)]Man(b1-4)GlcNAc(b1-4)GlcNAc
Method in brief: as §1

[18] = target: Gal(b1-4)GlcNAc(b1-2)[Gal(b1-4)GlcNAc(b1-4)]Man(a1-3)[GlcNAc(b1-4)][Gal(b1-4)GlcNAc(b1-2)[Gal(b1-4)GlcNAc(b1-6)]Man(a1-6)]Man(b1-4)GlcNAc(b1-4)GlcNAc
Method in brief: as §1

[19] = target: Gal(b1-4)GlcNAc(b1-3)Gal(b1-4)GlcNAc(b1-2)[Gal(b1-4)GlcNAc(b1-3)Gal(b1-4)GlcNAc(b1-6)]Man(a1-6)[Gal(b1-4)GlcNAc(b1-3)Gal(b1-4)GlcNAc(b1-2)Man(a1-3)]Man(b1-4)GlcNAc(b1-4)GlcNAc
Method in brief: as §1

[20] = target: Gal(b1-4)GlcNAc(b1-3)Gal(b1-4)GlcNAc(b1-3)Gal(b1-4)GlcNAc(b1-2)Man(a1-3)[Gal(b1-4)GlcNAc(b1-3)Gal(b1-4)GlcNAc(b1-3)Gal(b1-4)GlcNAc(b1-2)Man(a1-6)]Man(b1-4)GlcNAc(b1-4)GlcNAc
Method in brief: as §1

[21] = target: Gal(b1-4)GlcNAc(b1-3)Gal(b1-4)GlcNAc(b1-3)Gal(b1-4)GlcNAc(b1-2)[Gal(b1-4)GlcNAc(b1-3)Gal(b1-4)GlcNAc(b1-3)Gal(b1-4)GlcNAc(b1-6)]Man(a1-6)[Gal(b1-4)GlcNAc(b1-3)Gal(b1-4)GlcNAc(b1-3)Gal(b1-4)GlcNAc(b1-2)Man(a1-3)]Man(b1-4)GlcNAc(b1-4)[Fuc(a1-6)]GlcNAc
Method in brief: as §1

[22] = target: Gal(b1-4)GlcNAc(b1-6)GalNAc
Method in brief: as §1

Gal3S6S(b1-4)GlcNAc = target: Gal3S6S(b1-4)GlcNAc
Method in brief: as §1

Gal4S6S(b1-4)GlcNAc = target: Gal4S6S(b1-4)GlcNAc
Method in brief: as §1

GalNAc(b1-4)GlcNAc = target: GalNAc(b1-4)GlcNAc
Method in brief: as §1

Glc(a1-6)Glc(a1-6)Glc = target: Glc(a1-6)Glc(a1-6)Glc
Method in brief: as §1

[23] = target: GlcNAc(a1-4)Gal(b1-3)GlcNAc
Method in brief: as §1

[24] = target: GlcNAc(a1-4)Gal(b1-4)GlcNAc(b1-3)Gal(b1-4)Glc
Method in brief: as §1

[25] = target: GlcNAc(a1-4)Gal(b1-4)GlcNAc(b1-3)Gal(b1-4)GlcNAc
Method in brief: as §1

[26] = target: GlcNAc(b1-3)Gal(b1-4)GlcNAc(b1-3)GalNAc
Method in brief: as §1

[27] = target: Man(a1-3)[Man(a1-6)]Man(b1-4)GlcNAc(b1-4)GlcNAc
Method in brief: as §1

[28] = target: Man(a1-3)[Man(a1-6)]Man(b1-4)GlcNAc(b1-4)[Fuc(a1-6)]GlcNAc
Method in brief: as §1

[29] = target: Neu5Ac(a2-3)Gal(b1-3)GlcNAc
Method in brief: as §1

[30] = target: Neu5Ac(a2-3)Gal(b1-3)[Neu5Ac(a2-6)]GalNAc
Method in brief: as §1

Neu5Ac(a2-3)Gal(b1-4)Glc = target: Neu5Ac(a2-3)Gal(b1-4)Glc
Method in brief: as §1

[31] = target: Neu5Ac(a2-3)Gal6S(b1-4)[Fuc(a1-3)]GlcNAc
Method in brief: as §1

[32] = target: Neu5Ac(a2-3)[GalNAc(b1-4)]Gal(b1-4)Glc
Method in brief: as §1

[33] = target: Neu5Ac(a2-6)Gal(b1-4)GlcNAc(b1-2)Man
Method in brief: as §1

[34] = target: Neu5Ac(a2-6)Gal(b1-4)GlcNAc(b1-2)Man(a1-6)[GlcNAc(b1-2)Man(a1-3)]Man(b1-4)GlcNAc(b1-4)GlcNAc
Method in brief: as §1

[35] = target: Neu5Ac(a2-6)GlcNAc(b1-4)GlcNAc
Method in brief: as §1

[36] = target: Neu5Gc(a2-3)Gal(b1-3)GlcNAc
Method in brief: as §1

[37] = target: Neu5Gc(a2-3)Gal(b1-4)GlcNAc(b1-3)Gal(b1-4)GlcNAc(b1-2)Man(a1-3)[Neu5Gc(a2-3)Gal(b1-4)GlcNAc(b1-3)Gal(b1-4)GlcNAc(b1-2)Man(a1-6)]Man(b1-4)GlcNAc(b1-4)GlcNAc
Method in brief: as §1

B1: SUN4P (Saccharomyces cerevisiae), P53616 (protein)
chain: MGSSHHHHHHSSGLVPRGSHNGSIYGDLADFSGPYEKFEDGTIPCGQFPSGQGVIPISWLDEGGWSGVENTDTSTGGSCKEGSYCSYACQPGMSKTQWPSDQPSDGRSIGGLLCKDGYLYRSNTDTDYLCEWGVDAAYVVSELSNDVAICLTDYPGTENMVIPTYVQAGDSLPLTVVDQDTYYTWQGLKTSAQYYVNNAGISVEDACVWGSSSSGVGNWAPLNFGAGSSDGVAYLSLIPNPNNGNALNFNVKIVAADDSSTVNGECIYENGSFSGGSDGCTVSVTAGKAKFVLYN
B1 was tested, and the “glycan array binding signal (z-score)” value [1] was -1.15, the “glycan array binding signal (z-score)” value [2] was -0.39 and the “glycan array binding signal (z-score)” value [3] was -0.72. For the same binder, the “glycan array binding signal (z-score)” value [4] was -0.667, the “glycan array binding signal (z-score)” value [5] was -0.351 and the “glycan array binding signal (z-score)” value [6] was 1.81. For the same binder, the “glycan array binding signal (z-score)” value [7] was -0.881, the “glycan array binding signal (z-score)” value [8] was -0.545 and the “glycan array binding signal (z-score)” value [9] was 1.77. The “glycan array binding signal (z-score)” value [10] was -0.029, the “glycan array binding signal (z-score)” value (Gal(a1-4)GlcNAc) was -0.2 and the “glycan array binding signal (z-score)” value (Gal(b1-2)Gal) was 0.046. For the same binder, the “glycan array binding signal (z-score)” value (Gal(b1-3)Gal) was 1.8, the “glycan array binding signal (z-score)” value (Gal(b1-3)GalNAc) was 2.6 and the “glycan array binding signal (z-score)” value (Gal(b1-3)GalNAc(b1-3)Gal) was 7.07. For the same binder, the “glycan array binding signal (z-score)” value [11] was 11.2, the “glycan array binding signal (z-score)” value (Gal(b1-3)GlcNAc) was -0.318 and the “glycan array binding signal (z-score)” value [12] was -0.366. For the same binder, the “glycan array binding signal (z-score)” value [13] was -0.852, the “glycan array binding signal (z-score)” value [14] was 2.11 and the “glycan array binding signal (z-score)” value [15] was 2.79. The “glycan array binding signal (z-score)” value [16] was -0.274, the “glycan array binding signal (z-score)” value [17] was -0.054 and the “glycan array binding signal (z-score)” value [18] was 0.051. The “glycan array binding signal (z-score)” value [19] was -0.671, the “glycan array binding signal (z-score)” value [20] was 0.667 and the “glycan array binding signal (z-score)” value [21] was 2.41. For the same binder, the “glycan array binding signal (z-score)” value [22] was -0.068, the “glycan array binding signal (z-score)” value (Gal3S6S(b1-4)GlcNAc) was 1.73 and the “glycan array binding signal (z-score)” value (Gal4S6S(b1-4)GlcNAc) was 0.289. For the same binder, the “glycan array binding signal (z-score)” value (GalNAc(b1-4)GlcNAc) was -0.514, the “glycan array binding signal (z-score)” value (Glc(a1-6)Glc(a1-6)Glc) was -1.11 and the “glycan array binding signal (z-score)” value [23] was 1.83. For the same binder, the “glycan array binding signal (z-score)” value [24] was -1.22, the “glycan array binding signal (z-score)” value [25] was -0.664 and the “glycan array binding signal (z-score)” value [26] was 2.14. For the same binder, the “glycan array binding signal (z-score)” value [27] was -0.241, the “glycan array binding signal (z-score)” value [28] was -0.543 and the “glycan array binding signal (z-score)” value [29] was 0.214. For the same binder, the “glycan array binding signal (z-score)” value [30] was -0.468, the “glycan array binding signal (z-score)” value (Neu5Ac(a2-3)Gal(b1-4)Glc) was -1.01 and the “glycan array binding signal (z-score)” value [31] was -1.12. The “glycan array binding signal (z-score)” value [32] was 1.36, the “glycan array binding signal (z-score)” value [33] was 0.374 and the “glycan array binding signal (z-score)” value [34] was 0.936. For the same binder, the “glycan array binding signal (z-score)” value [35] was 2.98, the “glycan array binding signal (z-score)” value [36] was 0.424 and the “glycan array binding signal (z-score)” value [37] was -0.663.
